From PubChem
KCNQ2 block: rat KCNQ2 potassium channel inhibitors, primary screen, cell-based, CHO-K1, FluxOR thallium flux, B-score; 20 min; stronger effect = lower value; B-score at 10 µM; actives 1.1% (n = 310,000);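 active = fluorescence ratio B-score at most minus 3 library SDs, with starting brightness B-score within 2 library SDs, cut at about -5.5 in these data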
KCNQ2 pot: potentiators of rat KCNQ2 potassium channel. Potassium voltage-gated channel subfamily KQT member 2 (Rattus norvegicus), O88943. CHO-K1 KCNQ2, FluxOR thallium flux fluorescence; stronger effect = higher value. B-score at 10 µM. actives 0.54% (n = 310,000). AID 2239, 2010;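 active = fluorescence ratio B-score at least 3 SD of library B-scores, with initial fluorescence B-score within 3 of them, cut at about 5.3 in these data; same plate scores as AID 2156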;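 note: B-score of peak minus minimum over baseline fluorescence ratio after K+ and Tl+ stimulus; positive B-score means potentiation of KCNQ2 with more thallium influx and brighter signal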
Kir21 confirm: mouse Kir2.1 channel blockers, retest, confirmation, cell-based, FluxOR thallium flux, duplicate; shares compounds with KCNQ2 pot; Kir2.1-expressing cells, FluxOR thallium flux fluorescence; stronger effect = lower value; actives 41% (n = 2,300); AID 2032, 2009; Tl flux remaining, % of negative control (stronger effect = lower value), % at 10 µM;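 active = Primary-screen hit whose thallium flux fell at least 3 control SD below untreated wells in both duplicates, with normal baseline fluorescence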
Target sequence (P35561 whole entry, looked up): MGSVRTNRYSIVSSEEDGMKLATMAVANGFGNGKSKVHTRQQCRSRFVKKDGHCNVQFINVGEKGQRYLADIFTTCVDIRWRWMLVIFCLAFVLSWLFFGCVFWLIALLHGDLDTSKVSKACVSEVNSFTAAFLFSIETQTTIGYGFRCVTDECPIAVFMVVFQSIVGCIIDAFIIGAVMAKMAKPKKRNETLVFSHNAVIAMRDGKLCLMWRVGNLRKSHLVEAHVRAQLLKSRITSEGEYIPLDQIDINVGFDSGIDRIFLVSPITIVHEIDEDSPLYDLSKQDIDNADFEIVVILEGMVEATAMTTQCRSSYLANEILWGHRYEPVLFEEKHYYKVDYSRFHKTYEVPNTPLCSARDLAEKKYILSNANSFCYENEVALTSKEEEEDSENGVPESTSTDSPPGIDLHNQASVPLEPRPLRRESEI
HEK293 Tl flux: parental HEK293 activity in Kir2.1 inhibitor counter-screen; shares compounds with KCNQ2 pot; parental HEK293 cells, FluxOR thallium flux fluorescence; 0% = unstimulated blank wells; FluxOR signal as % of negative control (100 = no effect), % at 10 µM; actives 19% (n = 2,300); AID 2105;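 active = dye signal at least 3 control SD above or below untreated wells in both duplicates, raw fluorescence within 3, either direction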;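 note: percent is based on the flux ratio of peak minus minimum fluorescence over baseline F0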
CHO-K1 Tl ctr: nonspecific thallium flux increase in parental CHO-K1, confirmation, counter-screen for KCNQ2 potentiator project, cell-based, FluxOR thallium flux, duplicate; shares compounds with KCNQ2 pot; parental CHO-K1 cells, FluxOR thallium flux fluorescence; zero = vehicle mean+3SD, 100% = vehicle-minus-blank window; activity increase over 3SD of controls, % at 10 µM; actives 43% (n = 1,200);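 active = signal rise of at least 3 SD above the untreated control mean, in both duplicate wells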;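 note: counter screen of KCNQ2 potentiator hits so any rise reflects channel-independent effects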
KCNQ1 pot spec: human KCNQ1 channel potentiation off-target, confirmation, selectivity assay for KCNQ2 potentiator project, cell-based, CHO, FluxOR thallium flux | shares compounds with KCNQ2 pot | CHO KCNQ1 stable, FluxOR thallium flux fluorescence; beyond 3SD, as % of vehicle-control signal | activation over 3SD threshold, % at 10 µM | actives 28% (n = 1,200);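 active = fluorescence ratio rise of at least 3 SD of vehicle wells above their mean, in both replicate wells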
KCNQ2 pot conf: rat KCNQ2 channel potentiators, confirmation, cell-based, CHO, FluxOR thallium flux, duplicate | shares compounds with KCNQ2 pot | CHO-KCNQ2 cells, FluxOR thallium flux fluorescence | actives 68% (n = 1,200) | potentiation, less the hit threshold, % at 10 µM | AID 2287, 2010;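 active = fluorescence ratio rising 3 SD or more over the vehicle control mean in both replicates, plus primary screen hit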;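 note: peak minus minimum thallium fluorescence divided by baseline after K/Tl stimulus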
Kir2-1 sel: mouse Kir2.1 channel activation off-target, confirmation, selectivity assay for KCNQ2 potentiator project, cell-based, HEK293, FluxOR thallium flux | activity over 3SD threshold, % at 10 µM | shares compounds with KCNQ2 pot | AID 2345, 2010 | actives 2% (n = 1,200) | HEK293 Kir2.1, FluxOR thallium flux fluorescence;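 active = fluorescence ratio rise of at least 3 SD above the vehicle-control mean, seen in both replicates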
KCNQ2 W236L pot: potentiators of retigabine-insensitive KCNQ2 W236L, mechanism study for KCNQ2 potentiator project, cell-based, rat KCNQ2 W236L, CHO, automated patch clamp; shares compounds with KCNQ2 pot; automated patch clamp current; current increase over 3SD of negative controls (%), stronger effect = higher value, % at 25 µM; actives 10% (n = 940); AID 2558, 2010;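 active = current increase at least 3 SD of the untreated controls above them in both duplicate recordings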
Hits are given with their value; - = inactive; . = no result shown. Compounds with a hit are over-represented: about 1.6% of the library has one in this group of screens.

SMILES	KCNQ2 block	KCNQ2 pot	Kir21 confirm	HEK293 Tl flux	others
Cc1ccc(C)c(S(=O)(=O)Nc2ccc(O)cc2)c1	-	-	.	.
CC1=CC(C)(C)N(C(=O)CNC2CCCCC2)c2cc(C)ccc21	-	.	50.5%	-
Cc1nc2ccccc2n1S(=O)(=O)c1ccc(S(=O)(=O)N2CCCCCC2)cc1	-	.	.	.
CCOc1cnn(-c2cc(Oc3ccc(C)cc3)ncn2)c(=O)c1Cl	-	-	.	.
CCn1c(=O)c(C(=O)NCc2ccccn2)c(O)c2ccccc21	-	18	-	-	CHO-K1 Tl ctr=-;KCNQ1 pot spec=-;KCNQ2 pot conf=35;Kir2-1 sel=-;KCNQ2 W236L pot=-
O=C(COc1ccccc1)Nc1cc(C(F)(F)F)ccc1N1CCCC1	-	.	.	.
CN(C)c1cccc2c1c(NC(=O)c1ccc(Cl)cc1)nn2C	-	-	.	.
O=C(NC1CCN(Cc2ccccc2)CC1)c1ccccc1OCc1ccccc1Cl	-	.	73%	-
S=C(NCC1CCCO1)NC1CCCC1 (configuration not stated)	-	.	.	.
CC(=O)c1ccc(NC(=S)N2C(C)CCCC2C)cc1 (configuration not stated)	-	.	.	.
O=C(C/C=N/OCc1c(Cl)cccc1Cl)c1cnc(-c2ccccc2)s1	-	.	.	.
COc1cccc(CNC(=O)CCC2CCCN(C(=O)c3ccc(OC)o3)C2)c1 (configuration not stated)	-	.	.	.
COc1cccc(CNCc2ccc(OC)c3ccccc23)c1OC	-	-	.	.
Cc1ccc(NC(=O)COc2ccccc2CNC(C)(C)CC(C)(C)C)cc1	-	.	44%	-
O=C(C1CC(=O)N(c2ccc3c(c2)OCCO3)C1)N1CCN(c2cccc(C(F)(F)F)c2)CC1 (configuration not stated)	-	-	.	.
COc1ccc(Cl)cc1N(CC(=O)Nc1ccccc1C(=O)N1CCOCC1)S(C)(=O)=O	-	-	.	.
COc1ccccc1CNC(=O)c1sccc1C	-	.	.	.
O=C(Nc1ccncc1)Nc1cccc(F)c1	-	.	.	.
Cc1cccc(-n2nnc3c(=O)n(Cc4ccccn4)cnc32)c1	-	-	.	.
Cc1ccccc1OCC(O)CN1C(=O)c2ccccc2C1=O (configuration not stated)	-	.	.	.
N#Cc1ccsc1NC(=O)C1CCN(C(=O)c2ccc(Cl)cc2)CC1	-	.	.	.
COc1ccc(S(=O)(=O)Nc2cc(C)ccc2OC)cc1C	-	.	77.0%	-
COc1ccccc1CNCc1ccc(OC)c2ccccc12	-	-	36%	-
CC(OC(=O)CSc1ccc(F)cc1)C(=O)NC1(C#N)CCCCC1 (configuration not stated)	-	-	.	.
Cc1sc2nc(CN3CCOCC3)[nH]c(=S)c2c1C	-	19	-	412%	CHO-K1 Tl ctr=-;KCNQ1 pot spec=-;KCNQ2 pot conf=101;Kir2-1 sel=-;KCNQ2 W236L pot=-
SMILES	KCNQ2 block	KCNQ2 pot	Kir21 confirm	HEK293 Tl flux	others
Cc1cccc(/C=C2/S/C(=N/N=C3\CC4CCC3(C)C4(C)C)NC2=O)c1 (configuration not stated)	-	20.6	-	-	CHO-K1 Tl ctr=-;KCNQ1 pot spec=-;KCNQ2 pot conf=-;Kir2-1 sel=-;KCNQ2 W236L pot=-
O=C(O)c1ccccc1NC(=O)C(c1ccccc1)c1ccccc1	-	-	.	.
COc1cnc(SCc2c(Cl)cccc2Cl)nc1Cl	-	-	.	.
C=CCN(c1nc(C)cc(OC)n1)S(=O)(=O)c1ccccc1	-	.	55.0%	72.5%
O=C(NC(=S)NNC(=O)c1ccccc1O)c1ccccc1	-	.	.	.
CCn1cc(/C=N/NC(=O)c2ccc3c(c2)OCO3)c(C)n1	-	6.3	-	-	CHO-K1 Tl ctr=-;KCNQ1 pot spec=-;KCNQ2 pot conf=-;Kir2-1 sel=-
Cc1onc(-c2c(F)cccc2Cl)c1C(=O)c1ccc(F)cc1	-	.	.	.
O=C(NCc1ccc2c(c1)CCO2)Nc1cccc(C(F)(F)F)c1	-	7.1	-	-	CHO-K1 Tl ctr=3.1;KCNQ1 pot spec=20;KCNQ2 pot conf=25;Kir2-1 sel=-;KCNQ2 W236L pot=-
COc1cccc(-n2nc(C(=O)N3CC(C)CC(C)C3)c3ccccc3c2=O)c1 (configuration not stated)	-	.	.	.
Cc1cc2nnc(SCC(=O)NCc3cccs3)n2c2ccccc12	-	.	.	.
Cc1ncc(N=Nc2ccc(F)cc2)c(-c2ccc(Cl)cc2)n1	-	-	.	.
O=C(CCC(=O)N1CCN(S(=O)(=O)c2ccc(Cl)cc2)CC1)Nc1ccc(Cl)cc1Cl	-	-	.	.
Oc1c(Br)cc(Br)cc1C=Nc1cccnc1	-	8.4	-	-	CHO-K1 Tl ctr=-;KCNQ1 pot spec=-;KCNQ2 pot conf=17;Kir2-1 sel=-;KCNQ2 W236L pot=-
CSc1nnc(NC(=O)c2nc(S(=O)(=O)Cc3ccccc3)ncc2Cl)s1	-	14	-	-	CHO-K1 Tl ctr=23;KCNQ1 pot spec=18;KCNQ2 pot conf=83;Kir2-1 sel=-;KCNQ2 W236L pot=32%
O=C(Cn1c(=O)n(-c2ccccc2)c(=O)n1CC(=O)N1CCCCC1)N1CCCCC1	-	-	.	.
CC1(c2nnc(-c3ccncc3)o2)CC(c2ccccc2)=NO1 (configuration not stated)	-	-	.	.
C/C(=N\NC(N)=O)c1ccccc1Cl	-	.	.	.
CC(=O)c1cccc(NC(=O)c2cc(-c3ccco3)nc3ccccc23)c1	-	.	.	.
c1ccc(CCNCCCOc2cccc3ccccc23)cc1	-	.	14%	-
